From ChEMBL document CHEMBL4513141, “CO-ADD screening of NIH (USA) - Clinical Collection” (2021)
Potency and affinity values are given separately.

Assays:
Klebsiella pneumoniae = conditions: Concentration 20 uM; ASSAY_TEST Inhibition of Bacterial Growth; detection method Absorption (OD600); MEDIA CAMHB; plate type 384well; NBS; CORNING #3640; time 18 hr
Candida albicans = conditions: 20 µM
Cryptococcus neoformans = conditions: Concentration 20 uM; ASSAY_TEST Inhibition of Fungal Growth; detection method Resazurin; Absorption (OD600-OD570); plate type 384well; NBS; CORNING #3640

Structure (SMILES) | Inhibition (Klebsiella pneumoniae) [%] | Inhibition (Candida albicans) [%] | Inhibition (Cryptococcus neoformans) [%]
Br.COc1ccc2c(c1)[C@]13CCCC[C@@H]1[C@H](C2)N(C)CC3.O [DEXTROMETHORPHAN HYDROBROMIDE] | 8.1 | 2.88 | -7.7
COc1ccc(CCN)cc1OC | 8.69 | 2.72 | -1.54
CC[C@@H](C(N)=O)N1CCCC1=O | 13.35 | 2.36 | -2.67
Cc1cc(NS(=O)(=O)c2ccc(N)cc2)no1 [SULFAMETHOXAZOLE] | 4.09 | 6.42 | 2.83
CNCC(O)c1ccc(O)cc1 (stereo not drawn) [OXEDRINE] | -0.12 | 5.72 | 1.4
CN1CCN2c3ncccc3Cc3ccccc3C2C1 (stereo not drawn) [MIRTAZAPINE] | 5.61 | 4.27 | 3.57
CC(O)(CS(=O)(=O)c1ccc(F)cc1)C(=O)Nc1ccc(C#N)c(C(F)(F)F)c1 (stereo not drawn) [BICALUTAMIDE] | 7.16 | -0.48 | -5.03
CC(=O)OCC[N+](C)(C)C.[Cl-] [ACETYLCHOLINE CHLORIDE] | 16.59 | 1.39 | -1.88
CCN(CC)CCOC(=O)C(O)(c1ccccc1)c1ccccc1.Cl | 9.09 | 3.32 | -7.17
CC(C)(C)NCC(O)c1cc(O)cc(O)c1.O=S(=O)(O)O (stereo not drawn) | 12.1 | 2.97 | -9.43
CC(C)N(CCC(C(N)=O)(c1ccccc1)c1ccccn1)C(C)C.O=P(O)(O)O (stereo not drawn) [DISOPYRAMIDE PHOSPHATE] | 5.68 | 3.35 | 0.14
